# In PubChem BioAssay (NCI):
# This is part of a sample that, as a whole, favours compounds with a hit. Of some 79,000 tested, about 15% had one in any assay. A number with no mark means an inactive call. Calls of active or inactive are those of the source. No stated cut-off is given here; in the data, active means growth inhibition above about 70%; inactive means the rest.
# Columns and labels:
# [1] = NCI Yeast Anticancer Drug Screen. Data for the rad52 strain (AID 147);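 further: 0% = growth of vehicle-treated control cultures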; conditions: S. cerevisiae rad52 mutant growth inhibition, stronger effect = higher value
# Summary of the method: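 The repair-mutant yeast strain was incubated with compounds, then growth was read and inhibition derived relative to vehicle.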
# [2] = NCI Yeast Anticancer Drug Screen. Data for the wt1 strain (AID 149);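 further: 0% = growth of vehicle-treated wt1 cultures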; conditions: S. cerevisiae wt1 strain (SPY 50644) growth inhibition, stronger effect = higher value
# Summary of the method: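 The wt1 strain was treated with compounds, and growth was compared with vehicle-treated cultures to give inhibition.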
# [3] = NCI Yeast Anticancer Drug Screen. Data for the rad50EPP+ strain (AID 151);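 further: 0% = growth of vehicle-treated control cultures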; conditions: S. cerevisiae rad50 mutant strain, stronger effect = higher value
# Summary of the method: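 Vehicle-normalised growth inhibition; rad50EPP+ yeast strain, altered in DNA damage repair, compound-treated.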
# [4] = NCI Yeast Anticancer Drug Screen. Data for the mgt1 strain (AID 153); conditions: S. cerevisiae mgt1 mutant growth inhibition, stronger effect = higher value
# Summary of the method: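 Vehicle-normalized growth inhibition is determined in mgt1 yeast, a strain selected for a defined alteration in DNA repair or cell cycle control.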
# [5] = NCI Yeast Anticancer Drug Screen. Data for the rad50 strain (AID 155);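 further: 0% = growth of vehicle-only cultures of the same strain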; conditions: S. cerevisiae rad50 strain growth inhibition, stronger effect = higher value
# Summary of the method: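 Cells are treated with compound, grown, and their growth is then scored against vehicle-only cultures of the same repair-deficient yeast strain.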
# [6] = NCI Yeast Anticancer Drug Screen. Data for the mec2-1 strain (AID 157); conditions: S. cerevisiae mec2-1 strain, stronger effect = higher value
# Summary of the method: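 Mutant yeast (mec2-1) grown with compound; growth inhibition relative to vehicle control reported.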
# [7] = NCI Yeast Anticancer Drug Screen. Data for the rad14 strain (AID 159);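 further: 0% = growth of vehicle-treated control cultures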; conditions: S. cerevisiae rad14 strain growth inhibition, stronger effect = higher value
# Summary of the method: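 Readout: yeast growth inhibition, referenced to vehicle-only cultures. Strain bears a defined alteration in DNA damage repair.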
# [8] = NCI Yeast Anticancer Drug Screen. Data for the sgs1 mgt1 strain (AID 161);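 further: 0% = growth of cultures given vehicle only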; conditions: S. cerevisiae sgs1 mgt1 strain, stronger effect = higher value
# Summary of the method: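 Yeast cells carrying a defined DNA-repair defect were exposed to test compounds. Growth inhibition was measured relative to vehicle-treated controls.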
# [9] = NCI Yeast Anticancer Drug Screen. Data for the CLN2oe strain (AID 163);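 further: 0% = growth of vehicle-only control cultures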; conditions: S. cerevisiae CLN2oe strain, stronger effect = higher value
# Summary of the method: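 Compounds are applied to yeast harbouring a defined cell-cycle control change; reduced growth compared with vehicle-treated controls gives the value.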
# [10] = NCI Yeast Anticancer Drug Screen. Data for the cln2 rad14 strain (AID 165);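 further: 0% = growth equal to vehicle treated cultures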; conditions: S. cerevisiae cln2 rad14 strain, stronger effect = higher value
# Summary of the method: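 Readout is yeast growth inhibition versus vehicle-treated controls, using a strain with cln2 and rad14 alterations exposed to compound.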
# [11] = NCI Yeast Anticancer Drug Screen. Data for the bub3 strain (AID 167); conditions: S. cerevisiae bub3 mutant strain, stronger effect = higher value
# Summary of the method: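 Part of a panel of yeast mutants defective in DNA damage repair or cell cycle regulation. Each strain is grown with compound, and inhibition is calculated relative to solvent-treated cultures.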
# [12] = NCI Yeast Anticancer Drug Screen. Data for the wt2 strain (AID 169);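 further: 0% = growth of vehicle-treated yeast cultures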; conditions: S. cerevisiae wt2 strain growth inhibition, stronger effect = higher value
# Summary of the method: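 Against vehicle-treated controls, the growth of yeast exposed to each compound was compared, and the inhibition was recorded.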
# [13] = NCI Yeast Anticancer Drug Screen. Data for the mlh1 strain (AID 171);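 further: 0% = growth of vehicle-treated control cultures of the same strain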; conditions: S. cerevisiae mlh1 strain growth inhibition, stronger effect = higher value
# Summary of the method: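 Measured: yeast growth. Reference: vehicle-treated controls. Organism: strain with a defined alteration affecting DNA damage repair or cell cycle control, treated with compound.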
# [14] = NCI Yeast Anticancer Drug Screen. Data for the sgs1 strain (AID 173);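 further: 0% = growth of vehicle-only control cultures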; conditions: S. cerevisiae sgs1 mutant, stronger effect = higher value
# Summary of the method: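 Each compound was added to cultures of the altered yeast strain. Growth was recorded, and inhibition was derived by comparison with vehicle controls.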
# [15] = NCI Yeast Anticancer Drug Screen. Data for the mlh1 rad18 strain (AID 175); conditions: S. cerevisiae mlh1 rad18 strain growth inhibition, stronger effect = higher value
# Summary of the method: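 Genetically defined yeast (DNA repair-deficient) exposed to compounds; growth inhibition determined relative to vehicle.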
# [16] = NCI Yeast Anticancer Drug Screen. Data for the rad18 strain (AID 177); conditions: S. cerevisiae rad18 mutant growth inhibition, stronger effect = higher value
# Summary of the method: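 Vehicle-treated cultures served as the baseline for scoring compound-induced growth inhibition in DNA-repair-mutant yeast.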
# [17] = at 5.0 µM (retest, dose inferred, filed as 0.5)
# [18] = at 50.0 µM (retest, dose inferred, filed as 5.0)
compound,measurement,setting,value
O=C(NCCNCCNC(=O)c1cc(-c2ccccc2)nc2ccccc12)c1cc(-c2ccccc2)nc2ccccc12,growth inhibition,[1]; at 1.2 µM,-3%
same,growth inhibition,[1]; at 3.7 µM,-3%
same,growth inhibition,[1]; at 11.0 µM,-3%
same,growth inhibition,[1]; at 33.0 µM,-5%
same,growth inhibition,[1]; at 100.0 µM,41%
same,growth inhibition,[2]; at 1.2 µM,-2%
same,growth inhibition,[2]; at 3.7 µM,-2%
same,growth inhibition,[2]; at 11.0 µM,-3%
same,growth inhibition,[2]; at 33.0 µM,-2%
same,growth inhibition,[2]; at 100.0 µM,6%
same,growth inhibition,[3]; at 1.2 µM,-1%
same,growth inhibition,[3]; at 3.7 µM,2%
same,growth inhibition,[3]; at 11.0 µM,3%
same,growth inhibition,[3]; at 33.0 µM,9%
same,growth inhibition,[3]; at 100.0 µM,9%
same,growth inhibition,[4]; at 1.2 µM,-2%
same,growth inhibition,[4]; at 3.7 µM,-1%
same,growth inhibition,[4]; at 11.0 µM,-2%
same,growth inhibition,[4]; at 33.0 µM,0%
same,growth inhibition,[4]; at 100.0 µM,1%
same,growth inhibition,[5]; at 1.2 µM,-3%
same,growth inhibition,[5]; at 3.7 µM,-2%
same,growth inhibition,[5]; [17],-11%
same,growth inhibition,[5]; at 11.0 µM,-4%
same,growth inhibition,[5]; at 33.0 µM,-2%
same,growth inhibition,[5]; [18],28%
same,growth inhibition,[5]; at 50.0 µM,31.6%
same,growth inhibition,[5]; at 100.0 µM,1%
same,growth inhibition,[6]; at 1.2 µM,-3%
same,growth inhibition,[6]; at 3.7 µM,-3%
same,growth inhibition,[6]; [17],-11%
same,growth inhibition,[6]; at 11.0 µM,-1%
same,growth inhibition,[6]; at 33.0 µM,-2%
same,growth inhibition,[6]; [18],40%
same,growth inhibition,[6]; at 50.0 µM,96.3% (active)
same,growth inhibition,[6]; at 100.0 µM,5%
same,growth inhibition,[7]; at 1.2 µM,-3%
same,growth inhibition,[7]; at 3.7 µM,-1%
same,growth inhibition,[7]; at 11.0 µM,-2%
same,growth inhibition,[7]; at 33.0 µM,4%
same,growth inhibition,[7]; at 100.0 µM,4%
same,growth inhibition,[8]; [17],9%
same,growth inhibition,[8]; [18],7%
same,growth inhibition,[8]; at 50.0 µM,21.6%
same,growth inhibition,[9]; at 1.2 µM,-2%
same,growth inhibition,[9]; at 3.7 µM,-2%
same,growth inhibition,[9]; at 11.0 µM,-3%
same,growth inhibition,[9]; at 33.0 µM,-5%
same,growth inhibition,[9]; at 100.0 µM,45%
same,growth inhibition,[10]; [17],-4%
same,growth inhibition,[10]; [18],45%
same,growth inhibition,[10]; at 50.0 µM,90.3% (active)
same,growth inhibition,[11]; at 1.2 µM,-2%
same,growth inhibition,[11]; at 3.7 µM,-1%
same,growth inhibition,[11]; [17],2%
same,growth inhibition,[11]; at 11.0 µM,-1%
same,growth inhibition,[11]; at 33.0 µM,-5%
same,growth inhibition,[11]; [18],58%
same,growth inhibition,[11]; at 50.0 µM,97.8% (active)
same,growth inhibition,[11]; at 100.0 µM,-2%
same,growth inhibition,[12]; at 1.2 µM,-2%
same,growth inhibition,[12]; at 3.7 µM,-2%
same,growth inhibition,[12]; at 11.0 µM,-1%
same,growth inhibition,[12]; at 33.0 µM,-2%
same,growth inhibition,[12]; at 100.0 µM,4%
same,growth inhibition,[13]; at 1.2 µM,-2%
same,growth inhibition,[13]; at 3.7 µM,1%
same,growth inhibition,[13]; at 11.0 µM,-2%
same,growth inhibition,[13]; at 33.0 µM,-2%
same,growth inhibition,[13]; at 100.0 µM,-1%
same,growth inhibition,[14]; at 1.2 µM,-2%
same,growth inhibition,[14]; at 3.7 µM,0%
same,growth inhibition,[14]; at 11.0 µM,0%
same,growth inhibition,[14]; at 33.0 µM,0%
same,growth inhibition,[14]; at 100.0 µM,22%
same,growth inhibition,[15]; [17],7%
same,growth inhibition,[15]; [18],66%
same,growth inhibition,[15]; at 50.0 µM,50.6%
same,growth inhibition,[16]; at 1.2 µM,-3%
same,growth inhibition,[16]; at 3.7 µM,-4%
same,growth inhibition,[16]; at 11.0 µM,-3%
same,growth inhibition,[16]; at 33.0 µM,-2%
same,growth inhibition,[16]; at 100.0 µM,-1%
O=C1C[C@H]2[C@H](c3ccc(Br)cc3)[C@H]3C(=O)c4ccccc4NC(=O)[C@@H]3[C@@]2(O)c2ccccc2N1,growth inhibition,[1]; at 1.2 µM,5%
same,growth inhibition,[1]; at 3.7 µM,7%
same,growth inhibition,[1]; at 11.0 µM,8%
same,growth inhibition,[1]; at 33.0 µM,38%
same,growth inhibition,[1]; at 100.0 µM,33%
same,growth inhibition,[2]; at 1.2 µM,6%
same,growth inhibition,[2]; at 3.7 µM,10%
same,growth inhibition,[2]; at 11.0 µM,11%
same,growth inhibition,[2]; at 33.0 µM,14%
same,growth inhibition,[2]; at 100.0 µM,16%
same,growth inhibition,[3]; at 1.2 µM,0%
same,growth inhibition,[3]; at 3.7 µM,2%
same,growth inhibition,[3]; at 11.0 µM,3%
same,growth inhibition,[3]; at 33.0 µM,3%
same,growth inhibition,[3]; at 100.0 µM,3%
same,growth inhibition,[4]; at 1.2 µM,5%
same,growth inhibition,[4]; at 3.7 µM,11%
same,growth inhibition,[4]; at 11.0 µM,12%
same,growth inhibition,[4]; at 33.0 µM,45%
same,growth inhibition,[4]; at 100.0 µM,36%
same,growth inhibition,[5]; at 1.2 µM,3%
same,growth inhibition,[5]; at 3.7 µM,6%
same,growth inhibition,[5]; [17],-12%
same,growth inhibition,[5]; at 11.0 µM,9%
same,growth inhibition,[5]; at 33.0 µM,35%
same,growth inhibition,[5]; [18],14%
same,growth inhibition,[5]; at 50.0 µM,96.8% (active)
same,growth inhibition,[5]; at 100.0 µM,35%
same,growth inhibition,[6]; at 1.2 µM,9%
same,growth inhibition,[6]; at 3.7 µM,11%
same,growth inhibition,[6]; [17],14%
same,growth inhibition,[6]; at 11.0 µM,15%
same,growth inhibition,[6]; at 33.0 µM,33%
same,growth inhibition,[6]; [18],19%
same,growth inhibition,[6]; at 50.0 µM,97.8% (active)
same,growth inhibition,[6]; at 100.0 µM,33%
same,growth inhibition,[7]; at 1.2 µM,6%
same,growth inhibition,[7]; at 3.7 µM,9%
same,growth inhibition,[7]; at 11.0 µM,16%
same,growth inhibition,[7]; at 33.0 µM,32%
same,growth inhibition,[7]; at 100.0 µM,27%
same,growth inhibition,[8]; [17],-3%
same,growth inhibition,[8]; [18],2%
same,growth inhibition,[8]; at 50.0 µM,96.4% (active)
same,growth inhibition,[9]; at 1.2 µM,9%
same,growth inhibition,[9]; at 3.7 µM,16%
same,growth inhibition,[9]; at 11.0 µM,16%
same,growth inhibition,[9]; at 33.0 µM,38%
same,growth inhibition,[9]; at 100.0 µM,38%
same,growth inhibition,[10]; [17],-7%
same,growth inhibition,[10]; [18],27%
same,growth inhibition,[10]; at 50.0 µM,97% (active)
same,growth inhibition,[11]; at 1.2 µM,3%
same,growth inhibition,[11]; at 3.7 µM,7%
same,growth inhibition,[11]; [17],7%
same,growth inhibition,[11]; at 11.0 µM,9%
same,growth inhibition,[11]; at 33.0 µM,19%
same,growth inhibition,[11]; [18],56%
same,growth inhibition,[11]; at 50.0 µM,72% (active)
same,growth inhibition,[11]; at 100.0 µM,23%
same,growth inhibition,[12]; at 1.2 µM,6%
same,growth inhibition,[12]; at 3.7 µM,11%
same,growth inhibition,[12]; at 11.0 µM,15%
same,growth inhibition,[12]; at 33.0 µM,28%
same,growth inhibition,[12]; at 100.0 µM,30%
same,growth inhibition,[13]; at 1.2 µM,6%
same,growth inhibition,[13]; at 3.7 µM,12%
same,growth inhibition,[13]; at 11.0 µM,14%
same,growth inhibition,[13]; at 33.0 µM,32%
same,growth inhibition,[13]; at 100.0 µM,29%
same,growth inhibition,[14]; at 1.2 µM,8%
same,growth inhibition,[14]; at 3.7 µM,17%
same,growth inhibition,[14]; at 11.0 µM,26%
same,growth inhibition,[14]; at 33.0 µM,44%
same,growth inhibition,[14]; at 100.0 µM,39%
same,growth inhibition,[15]; [17],36%
same,growth inhibition,[15]; [18],54%
same,growth inhibition,[15]; at 50.0 µM,97.8% (active)
same,growth inhibition,[16]; at 1.2 µM,6%
same,growth inhibition,[16]; at 3.7 µM,16%
same,growth inhibition,[16]; at 11.0 µM,29%
same,growth inhibition,[16]; at 33.0 µM,52%
same,growth inhibition,[16]; at 100.0 µM,46%
